Data on 21 compounds can be found in PubChem BioAssay (NCATS).

Inconclusive results are not listed. Unmarked numbers belong to inactive results. The call rests on the fitted dose curve; in most records, active means well fitted inhibition curve with a large enough effect; inconclusive means small, poorly fitted or top-dose-only effect, or effect the other way; inactive means flat fitted curve, though single readings scatter.
On the % scale 0 is the no-effect control and ±100 the full control effect.

ATPase family AAA domain-containing protein 5 (Homo sapiens), sequence (Q96QE3 whole entry, looked up, the tested form may be a part): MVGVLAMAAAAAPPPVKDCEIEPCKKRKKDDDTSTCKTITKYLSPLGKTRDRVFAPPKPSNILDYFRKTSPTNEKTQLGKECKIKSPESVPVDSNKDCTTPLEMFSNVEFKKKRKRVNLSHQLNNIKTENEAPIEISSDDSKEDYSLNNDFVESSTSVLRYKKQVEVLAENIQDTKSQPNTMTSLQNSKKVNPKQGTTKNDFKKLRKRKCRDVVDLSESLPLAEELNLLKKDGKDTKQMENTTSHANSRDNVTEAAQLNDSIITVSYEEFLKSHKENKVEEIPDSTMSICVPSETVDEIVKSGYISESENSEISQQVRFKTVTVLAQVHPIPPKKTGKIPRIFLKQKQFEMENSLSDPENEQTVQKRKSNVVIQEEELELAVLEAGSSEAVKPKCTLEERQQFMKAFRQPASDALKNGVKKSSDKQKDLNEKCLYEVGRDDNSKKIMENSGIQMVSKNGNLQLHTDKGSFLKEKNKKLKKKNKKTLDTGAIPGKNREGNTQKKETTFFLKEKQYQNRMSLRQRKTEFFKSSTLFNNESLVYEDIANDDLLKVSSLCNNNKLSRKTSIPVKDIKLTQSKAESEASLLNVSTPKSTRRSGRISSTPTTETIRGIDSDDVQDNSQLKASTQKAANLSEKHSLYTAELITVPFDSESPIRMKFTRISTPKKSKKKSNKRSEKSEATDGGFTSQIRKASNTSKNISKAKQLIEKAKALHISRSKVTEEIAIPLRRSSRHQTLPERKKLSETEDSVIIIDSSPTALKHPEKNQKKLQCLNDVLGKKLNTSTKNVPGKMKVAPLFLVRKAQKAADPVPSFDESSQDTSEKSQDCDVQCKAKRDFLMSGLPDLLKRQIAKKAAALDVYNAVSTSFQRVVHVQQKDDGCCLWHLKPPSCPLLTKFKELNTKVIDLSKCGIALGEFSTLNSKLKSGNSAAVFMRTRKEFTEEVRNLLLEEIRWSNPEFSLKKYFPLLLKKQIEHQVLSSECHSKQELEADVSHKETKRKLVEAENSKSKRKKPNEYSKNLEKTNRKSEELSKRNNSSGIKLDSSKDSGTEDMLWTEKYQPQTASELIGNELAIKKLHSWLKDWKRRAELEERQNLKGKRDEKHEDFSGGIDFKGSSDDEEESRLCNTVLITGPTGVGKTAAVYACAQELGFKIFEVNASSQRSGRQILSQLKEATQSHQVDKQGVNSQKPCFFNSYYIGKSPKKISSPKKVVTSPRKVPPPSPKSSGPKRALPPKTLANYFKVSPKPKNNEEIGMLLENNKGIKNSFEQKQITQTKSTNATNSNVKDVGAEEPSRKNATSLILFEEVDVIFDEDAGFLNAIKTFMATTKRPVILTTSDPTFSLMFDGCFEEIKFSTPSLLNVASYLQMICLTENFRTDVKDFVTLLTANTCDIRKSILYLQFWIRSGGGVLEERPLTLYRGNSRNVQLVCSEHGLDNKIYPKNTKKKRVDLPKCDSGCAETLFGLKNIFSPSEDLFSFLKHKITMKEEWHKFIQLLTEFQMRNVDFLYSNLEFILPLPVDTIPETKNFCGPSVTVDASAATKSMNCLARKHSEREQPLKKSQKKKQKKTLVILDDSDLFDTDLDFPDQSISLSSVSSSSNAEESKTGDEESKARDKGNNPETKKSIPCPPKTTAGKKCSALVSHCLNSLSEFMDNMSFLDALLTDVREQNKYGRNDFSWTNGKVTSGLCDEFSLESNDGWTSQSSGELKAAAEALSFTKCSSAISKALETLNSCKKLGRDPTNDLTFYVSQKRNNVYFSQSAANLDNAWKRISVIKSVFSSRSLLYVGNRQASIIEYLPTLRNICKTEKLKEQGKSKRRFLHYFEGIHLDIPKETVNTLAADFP

The assay has as its target ATPase family AAA domain-containing protein 5 (Homo sapiens) (UniProt Q96QE3). The assay can be described thus: Validation screen for small molecules that inhibit ELG1-dependent DNA repair in human embryonic kidney (HEK293T) cells expressing luciferase-tagged ELG1 (AID 493107).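 Further: inhibitors lower the ELG1-luciferase luminescence signal; nearly all actives have a fitted effect of over 70% in size.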 To be noted: HEK293T ELG1-luciferase level, luminescence, 5-fluorouridine co-treatment, 16 h; series mostly up to 46.1 µM; activity change, negative = decrease: at the top concentration. From the text: NIH Molecular Libraries Probe Production Network [MLPCN]
NIH Chemical Genomics Center [NCGC]
Assay Provider: Kyungjae Myung, NHGRI, NIH
Keywords: MLPCN, qHTS, NCGC, genotoxicity, cancer
Cancer cells divide rapidly compared to normal cells in the body. During cell division, cancer cells need to duplicate their genome by DNA replication. The failure of genome duplication leads to cancer cells' death. Therefore, inhibitors of DNA replication could specifically kill cancer cells. Based on this concept, many chemotherapeutic agents were developed and have been used to treat cancer patients. However, there are a limited number of agents available in the clinical setting, and some of those that do exist have low efficacy and severe side effects. Therefore, if we can find the compounds that effectively block DNA replication either by directly damaging DNA or by inhibiting other cellular mechanisms, the options for cancer treatment will be broadened. With this in mind, we developed a quantitative high-throughput ELG1-luciferase reporter gene assay. Small molecules that specifically block ELG1 function in response to DNA damage can be identified by monitoring the suppression of luciferase activity. Since ELG1 defines a pathway for repairing DNA damage, agents blocking ELG1 function can be used to sensitize cancer cells to chemotherapeutic agents whose mechanism of action involves the induction of DNA damage.
For genotoxicity screening, 2,000 cells in 4 uL/well were dispensed into white, solid-bottom 1536-well plates using a solenoid-based dispenser. Following transfer of 1 uL 5-Fluorouridine and 23 nL compound or DMSO vehicle by a pin tool, the plates were incubated 16 hr at 37 °C and 5% CO2. 5 ul ONE-Glo (Promega) was then added to each plate and following a 30 min incubation at room temperature, luciferase activity was quantified on a ViewLux CCD-based plate reader.
For `O=C1c2ccccc2-c2n[nH]c3cccc1c23`, the “activity change, negative = decrease” value was -0.678%.
The value for `CN(C)CCCC1(c2ccc(F)cc2)OCc2cc(C#N)ccc21` (stereo unspecified) was 0.585%.
For `COc1ccc2cc([C@H](C)C(=O)O)ccc2c1`, the “activity change, negative = decrease” value was 25%.
Consider `O=C(O)c1cccnc1Nc1cccc(C(F)(F)F)c1`, for which the “activity change, negative = decrease” value was 9.5%.
On to `Oc1ccc2ccccc2c1SSc1c(O)ccc2ccccc12`, for which the “activity change, negative = decrease” value is 7.16%.
In the case of `Nc1nc(N)c(N=O)c(OCC2CCCCC2)n1`, the “activity change, negative = decrease” value is 3.94%.
The value for `Nc1nc(OCc2ccccc2)c2[nH]cnc2n1` was 25.3%; that for `Cc1cc(O)c2c(c1)C(=O)c1cc(O)cc(O)c1C2=O` was 21.9%.
For the compound `COc1ccccc1N1CCN(CCN(C(=O)C2CCCCC2)c2ccccn2)CC1`, the “activity change, negative = decrease” value was -18.3%.
For `O=c1c(O)c(-c2ccc(O)cc2O)oc2cc(O)cc(O)c12` the value was 0.0611%; for `OC(CN1CCN(c2cccc(Cl)c2)CC1)C(c1ccccc1)c1ccccc1` (stereo unspecified), -1.34%; for `Nc1ccn([C@@H]2O[C@H](CO)[C@@H](O)C2O)c(=O)n1` (stereo partly specified), 8.69%.
Turning to `O=C1c2c(O)cc(O)cc2OC(c2ccc(O)c(O)c2)C1O` (stereo unspecified), the “activity change, negative = decrease” value is -13.6%.
As to `O=c1c(O)c(-c2cc(O)c(O)c(O)c2)oc2cc(O)cc(O)c12`, the “activity change, negative = decrease” value was -15%.
On to `CC1(C)NC(=O)N(c2ccc([N+](=O)[O-])c(C(F)(F)F)c2)C1=O`, for which the “activity change, negative = decrease” value was 2.94%.
For the compound `CCOC(=O)C(C)Oc1cccc2c(=O)n(CC(=O)Nc3ccc4c(c3)OCCO4)ccc12` (stereo unspecified), the “activity change, negative = decrease” value is 2.49%.
`O=C(c1ccccc1)c1ccc2n1CCC2C(=O)O` (stereo unspecified): the “activity change, negative = decrease” value was 10.7%.
On to `NC(=NCc1ccccc1)NC(=O)c1nc(Cl)c(N)nc1N`, for which the “activity change, negative = decrease” value was 21.6%.
In the case of `COc1cc2nc(N3CCN(C(=O)C4CCCO4)CC3)nc(N)c2cc1OC` (stereo unspecified), the “activity change, negative = decrease” value is 3.93%.
In the case of `CNC[C@H](O)c1ccc(O)c(O)c1`, the “activity change, negative = decrease” value was 8.07%.
For the compound `CC(C)c1ccc2c(c1)c(SC(C)(C)C)c(CC(C)(C)C(=O)O)n2Cc1ccc(Cl)cc1`, the “activity change, negative = decrease” value is -2.43%.
